# Experimental data from PubChem BioAssay (NCATS).
# Inconclusive results are not listed. Calls of active or inactive are those of the source. Unless noted, the call rests on the fitted dose curve; in most records, active means well fitted curve in the direction sought with a large enough effect; inconclusive means small, poorly fitted or top-dose-only effect, or another doubt; inactive means no such curve, though single readings can be large; an effect the other way counts as inactive or inconclusive.
# Assays:
# [1] = qHTS Assay for Lipid Storage Modulators (AID 1519; calls by dose curve; on activity change, negative = inhibition: on the % scale 0 is the no-effect control and ±100 the full control effect); conditions: Drosophila S3 cells, BODIPY lipid droplet/cell ratio, laser cytometry, cells loaded with oleic acid; for activity change, negative = inhibition: at 57.5 µM (top of the series)
# In short: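 Cells seeded at 5,000 per well were treated with compounds over a concentration series and loaded with oleic acid (400 uM, as added). Lipid droplet fluorescence (488 nm excitation, 500-530 nm channel) was read by laser-scanning cytometry and normalized to 20 uM Triacsin C.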
# [2] = target: Ubiquitin carboxyl-terminal hydrolase 1 (Homo sapiens) (UniProt O94782); assay: Inhibitors of USP1/UAF1: Pilot qHTS (AID 504865);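 further: rhodamine fluorescence freed from ubiquitin-rhodamine substrate followed over time; top concentration of the series differs between compounds; on the % scale 0 is the no-effect control and ±100 the full control effect; nearly all actives have a fitted effect of over 35% in size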
# In short: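 Deubiquitinase activity followed as kinetic rhodamine fluorescence release from 150 nM Ub-Rho. 1 nM USP1/UAF1 with compound, after 15 min room-temperature preincubation, in HEPES pH 7.8 buffer containing TCEP, EDTA, BSA and Tween-20.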
# [3] = target: Cytochrome P450 3A4 (Homo sapiens) (UniProt P08684); assay: qHTS Assay for Inhibitors and Substrates of Cytochrome P450 3A4 (AID 884); further: nearly all actives have a fitted effect of over 50% in size; further: potency means the concentration at half of the fitted maximal effect; on activity change, negative = inhibition: on the % scale 0 is the no-effect control and ±100 the full control effect
# In short: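 20 nM human CYP3A4 with 25 uM Luciferin-PPXE (at KM) in 200 mM KPO4, preincubated 10 min with compound; NADPH regeneration started a 60 min RT reaction. Luciferin detected by luminescence, normalized to 57 uM ketoconazole as full inhibition.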
# [4] = target: Cytochrome P450 3A4 (Homo sapiens) (UniProt P08684); assay: qHTS Assay for Activators of Cytochrome P450 3A4 (AID 885); further: nearly all actives have a fitted effect of over 65% in size
# In short: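 Signal was normalized against complete inhibition by 57 uM ketoconazole. The reaction used 20nM CYP3A4 with 25uM Luciferin-PPXE, 10-min compound preincubation and a 60-min NADPH-supported step at RT.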
# [5] = Confirmation and Secondary Assay for Modulators of Hemoglobin Beta Chain Splicing at IVS2 654 locus (AID 910);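 further: HeLa cells stably carrying EGFP split by mutant beta-globin IVS2-654 intron; % of control where 0% means no effect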
# In short: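 HeLa cells stably expressing EGFP interrupted by β-globin IVS2-654 intron, seeded overnight in Opti-MEM/2% FCS, then treated 2 days at 37 °C. Restored splicing read as total peak GFP intensity per well by laser scanning cytometry (488 nm excitation, 500–520 nm emission); 500 nM antisense PNA as control.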
# [6] = Confirmation and Secondary Assay for Modulators of Hemoglobin Beta Chain Splicing at IVS2 705 locus (AID 930);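 further: HeLa cells stably expressing the EGFP-705 splicing reporter; GFP fluorescence per well restored by corrected splicing of the IVS2-705 intron in EGFP; % of control where 0% means no effect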
# In short: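 Assay measures total GFP intensity per well in HeLa EGFP-705 cells after 2 days with compound; mis-splicing normally truncates EGFP, so fluorescence indicates corrected splicing.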
# [7] = target: ATP-dependent 6-phosphofructokinase (Trypanosoma brucei brucei) (UniProt O15648); assay: qHTS Assay to Find Inhibitors of T. brucei phosphofructokinase: hit validation (AID 492961);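 further: luminescence reports ADP formed as PFK phosphorylates fructose-6-phosphate with ATP; on the % scale 0 is the no-effect control and ±100 the full control effect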
# In short: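 Compounds titrated; %activity normalized to 0x and 1x enzyme controls, curve-fitted. Readout: ADP-Glo luminescence after 45 min room-temperature reaction of 1.25 nM PFK, 0.1 mM ATP, 0.5 mM F6P, pH 8.0.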
# [8] = target: Luciferin 4-monooxygenase (Photinus pyralis) (UniProt P08659); assay: Biochemical firefly luciferase enzyme assay for NPC (AID 624030);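 further: purified P. pyralis luciferase at 10 nM with luciferin and ATP substrate; 0% = DMSO and -100% = full luciferase inhibition by PTC124 control; nearly all actives have a fitted effect of over 70% in size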
# In short: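 Purified P. pyralis luciferase at 10 nM in 50 mM Tris Acetate (final), luminescence read within 5 minutes of enzyme addition to compounds. Activity normalised to PTC124 versus DMSO; concentration-response curves classed by r2, magnitude and activity.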
# [9] = qHTS profiling for inhibitors of Plasmodium falciparum proliferation (AID 504749); further: potency means the concentration at half of the fitted maximal effect; nearly all actives have a fitted effect of over 60% in size; conditions: P. falciparum in erythrocytes, SYBR Green DNA, 72 h
# In short: (§1)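 P. falciparum-infected erythrocytes (0.3% parasitemia, 2.5% hematocrit) incubated with compound 72 h at 37 C, 5% CO2. Parasite DNA detected by SYBR Green after lysis, overnight at room temperature; normalised to 0.29 uM artemisinin and DMSO.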
# [10] = test system: CP192; assay: as above; conditions: P. falciparum in erythrocytes, SYBR Green DNA, 72 h; series mostly up to 28.7 µM
# In short: as §1
# [11] = test system: CP211; assay: as above; conditions: P. falciparum in erythrocytes, SYBR Green DNA, 72 h; series mostly up to 28.7 µM
# In short: as §1
# [12] = test system: CP286; assay: as above; conditions: P. falciparum in erythrocytes, SYBR Green DNA, 72 h; series mostly up to 28.7 µM
# In short: as §1
# [13] = test system: P94_40; assay: as above; conditions: P. falciparum in erythrocytes, SYBR Green DNA, 72 h; series mostly up to 28.7 µM
# In short: as §1
# [14] = measured here: cell count channel max response
# [15] = measured here: lipid channel max response
# Sequence of Ubiquitin carboxyl-terminal hydrolase 1 (Homo sapiens) (O94782 whole entry, looked up): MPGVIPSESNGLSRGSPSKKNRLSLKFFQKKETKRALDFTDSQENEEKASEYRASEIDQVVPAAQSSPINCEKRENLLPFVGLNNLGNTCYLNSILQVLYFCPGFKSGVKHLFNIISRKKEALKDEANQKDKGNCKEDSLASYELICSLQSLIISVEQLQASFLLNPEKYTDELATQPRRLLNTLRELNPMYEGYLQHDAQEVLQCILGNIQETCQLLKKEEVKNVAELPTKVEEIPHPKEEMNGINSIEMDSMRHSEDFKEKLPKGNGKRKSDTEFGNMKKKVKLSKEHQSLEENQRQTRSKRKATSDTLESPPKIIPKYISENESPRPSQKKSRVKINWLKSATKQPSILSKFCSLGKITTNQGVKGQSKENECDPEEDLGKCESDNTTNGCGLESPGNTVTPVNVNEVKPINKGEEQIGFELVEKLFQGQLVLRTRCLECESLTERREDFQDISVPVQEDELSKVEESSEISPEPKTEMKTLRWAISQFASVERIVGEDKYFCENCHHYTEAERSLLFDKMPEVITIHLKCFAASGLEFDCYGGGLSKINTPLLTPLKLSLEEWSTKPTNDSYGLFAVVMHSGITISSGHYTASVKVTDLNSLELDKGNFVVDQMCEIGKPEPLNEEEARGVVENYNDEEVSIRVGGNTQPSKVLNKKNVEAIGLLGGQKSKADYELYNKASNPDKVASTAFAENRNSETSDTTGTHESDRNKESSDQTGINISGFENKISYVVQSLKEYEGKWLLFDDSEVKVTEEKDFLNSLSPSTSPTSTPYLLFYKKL
# Sequence of Cytochrome P450 3A4 (Homo sapiens) (P08684 whole entry, looked up): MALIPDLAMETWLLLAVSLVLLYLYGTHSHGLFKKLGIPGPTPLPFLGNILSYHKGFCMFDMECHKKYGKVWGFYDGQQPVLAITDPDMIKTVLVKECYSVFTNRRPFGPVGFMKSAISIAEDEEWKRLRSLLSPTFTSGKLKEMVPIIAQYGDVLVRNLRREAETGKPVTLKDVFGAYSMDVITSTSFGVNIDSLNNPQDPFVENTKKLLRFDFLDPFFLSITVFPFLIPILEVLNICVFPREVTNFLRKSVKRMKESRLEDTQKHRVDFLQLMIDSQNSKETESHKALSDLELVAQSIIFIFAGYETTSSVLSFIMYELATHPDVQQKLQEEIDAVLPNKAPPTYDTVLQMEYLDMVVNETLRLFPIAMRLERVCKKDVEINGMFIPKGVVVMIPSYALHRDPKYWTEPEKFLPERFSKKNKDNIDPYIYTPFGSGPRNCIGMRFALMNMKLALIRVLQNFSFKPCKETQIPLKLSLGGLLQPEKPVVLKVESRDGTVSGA
# Sequence of ATP-dependent 6-phosphofructokinase (Trypanosoma brucei brucei) (O15648 whole entry, looked up): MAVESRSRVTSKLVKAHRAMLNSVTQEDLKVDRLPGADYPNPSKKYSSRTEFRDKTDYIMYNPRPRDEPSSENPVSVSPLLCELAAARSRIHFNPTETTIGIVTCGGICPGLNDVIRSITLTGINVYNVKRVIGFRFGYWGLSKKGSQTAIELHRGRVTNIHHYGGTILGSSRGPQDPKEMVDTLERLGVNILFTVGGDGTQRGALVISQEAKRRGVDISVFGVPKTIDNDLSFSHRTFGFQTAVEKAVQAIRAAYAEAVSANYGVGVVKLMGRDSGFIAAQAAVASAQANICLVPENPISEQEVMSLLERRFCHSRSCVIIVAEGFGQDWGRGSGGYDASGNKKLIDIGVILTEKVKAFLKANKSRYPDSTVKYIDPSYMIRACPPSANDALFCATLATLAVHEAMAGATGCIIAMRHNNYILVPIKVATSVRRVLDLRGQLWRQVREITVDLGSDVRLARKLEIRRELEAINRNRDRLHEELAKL
# Sequence of Luciferin 4-monooxygenase (Photinus pyralis) (P08659 whole entry, looked up): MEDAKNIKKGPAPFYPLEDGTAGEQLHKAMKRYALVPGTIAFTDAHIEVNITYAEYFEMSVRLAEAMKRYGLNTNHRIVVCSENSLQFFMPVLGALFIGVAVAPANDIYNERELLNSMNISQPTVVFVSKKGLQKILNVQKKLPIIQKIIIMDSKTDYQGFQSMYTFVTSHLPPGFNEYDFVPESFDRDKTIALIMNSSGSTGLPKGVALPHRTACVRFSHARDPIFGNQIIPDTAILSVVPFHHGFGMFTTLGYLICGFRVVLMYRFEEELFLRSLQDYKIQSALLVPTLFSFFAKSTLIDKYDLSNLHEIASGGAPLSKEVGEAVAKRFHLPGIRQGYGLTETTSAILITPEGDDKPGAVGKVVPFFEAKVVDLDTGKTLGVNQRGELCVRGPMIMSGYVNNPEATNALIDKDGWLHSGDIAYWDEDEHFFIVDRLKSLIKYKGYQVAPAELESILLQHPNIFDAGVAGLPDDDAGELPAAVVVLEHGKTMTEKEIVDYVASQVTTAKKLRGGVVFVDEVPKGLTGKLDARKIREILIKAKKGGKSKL
smiles,measurement,setting,value
COc1cc2c(c(OC)c1OC)-c1ccc(OC)c(=O)cc1C(NC(C)=O)CC2 (stereo not drawn),"activity change, negative = inhibition",[1],7.05% (inactive)
same,max response,[1]; [14],10.2%
same,max response,[1]; [15],20.2%
same,Potency,[2],inactive
C=CC1CN2CCC1CC2C(OC(=O)OCC)c1ccnc2ccc(OC)cc12 (stereo not drawn),Potency,[3],7.94 µM (active)
same,Potency,[4],inactive
same,Potency,[5],inactive
same,Potency,[6],inactive
same,"activity change, negative = inhibition",[1],5.87% (inactive)
same,max response,[1]; [14],0.936%
same,max response,[1]; [15],9.58%
same,Potency,[7],inactive
same,Potency,[2],inactive
same,Potency,[8],inactive
same,Potency,[9]; parasite line A,1.58 µM (active)
same,Potency,[9]; parasite line B,2.24 µM (active)
same,Potency,[10],6.75 µM (active)
same,Potency,[11],15.1 µM (active)
same,Potency,[12],5.01 µM (active)
same,Potency,[13],3.55 µM (active)
CCc1cccc(C)c1N(C(=O)CCl)C(C)COC (stereo not drawn),Potency,[3],inactive
same,Potency,[5],inactive
same,"activity change, negative = inhibition",[1],1.46% (inactive)
same,max response,[1]; [14],1.84%
same,max response,[1]; [15],4.99%
same,Potency,[2],inactive
O=C1CCCC2[C@@H]3CCCN4CCC[C@@H](CN12)C34 (stereo partly drawn),Potency,[3],inactive
same,"activity change, negative = inhibition",[1],4.15% (inactive)
same,max response,[1]; [14],4.45%
same,max response,[1]; [15],7.09%
same,Potency,[2],inactive
CC(C)OC(=O)Nc1cccc(Cl)c1,Potency,[3],inactive
same,Potency,[5],inactive
same,Potency,[6],inactive
same,"activity change, negative = inhibition",[1],8.95% (inactive)
same,max response,[1]; [14],5.17%
same,max response,[1]; [15],15.8%
same,Potency,[2],inactive
CC[C@@H]1CN2CC[C@@H]1C[C@H]2[C@H](O)c1ccnc2ccc(OC)cc12,Potency,[3],inactive
same,"activity change, negative = inhibition",[1],-1.21% (inactive)
same,max response,[1]; [14],1.88%
same,max response,[1]; [15],1.41%
same,Potency,[2],inactive
